# In PubChem BioAssay AID1117361 (Southern Research Institute, 2015):
# About 900 (25%) of roughly 3,600 compounds were called active. The rule behind the calls is not given here. Only a sample is shown. Potency and affinity values are given separately.
# Target: Protein Tat (Human immunodeficiency virus type 1 group M subtype B (isolate HXB2)) (UniProt P04608)
# Test: HIV-1 Tat–TAR interaction blockers – biochemical, fluorescence polarization, FAM-labeled TAR RNA, counter-screen for Vif-APOBEC3G degradation inhibitor project, dose response (AID 1117361)
# Details: Tat-TAR RNA binding; series mostly up to 100 µM; inhibition: at the top concentration
SMILES,outcome,inhibition
O=C(CSc1nnc2n(C3CCCCC3)c(=O)c3ccccc3n12)OC1CCCCC1,inactive,–
Cc1cc(Cl)c(S(=O)(=O)NCc2cccnc2)cc1OCC(=O)NC1CCCCC1,inactive,–
O=S(=O)(c1cccs1)n1nnc2ccccc21,inactive,–
COc1cc(-c2nnc(SCc3cc(=O)oc4cc(O)c(O)cc34)o2)cc(OC)c1OC,–,1.67% (inactive)
C=C(c1ccc(OCCO)cc1)c1ccc(OCCO)cc1,–,12.8% (inactive)
CC(=O)N1CCN(c2ccc(NC(=O)COc3ccc(Cl)cc3Cl)cc2)CC1,–,8.87% (inactive)
Cc1nc2ccc(NS(=O)(=O)c3ccc(F)cc3F)cc2s1,inactive,–
CC1(C)C/C(=C(/C#N)C(N)=O)CCO1,–,8.11% (inactive)
COc1cc2c(cc1OC)C(C(=O)O)C(c1cc(Br)c(O)c(OC)c1)N(C)C2=O (stereo not drawn),–,0.68% (inactive)
Cc1sc2ncnc(OCC(=O)NCC3CCCO3)c2c1C (stereo not drawn),–,10.1% (inactive)
CN(Cc1ccccc1)C(=O)C1CCCN1S(=O)(=O)c1ccc2c(c1)n(C)c(=O)c(=O)n2C (stereo not drawn),inactive,–
O=C(NCCSCc1ccccc1)c1ccc(C2SCC(=O)N2Cc2ccccc2)cc1 (stereo not drawn),inactive,–
CCCn1nc(Oc2nc(SC)nc(N(C)C)n2)ccc1=O,inactive,–
O=C(Nn1cnnc1)c1cc(-c2cccc(Br)c2)nc2ccccc12,inactive,–
COc1ccc2nc(-c3ccccc3)cc(C(=O)OCC(=O)N3CC(C)OC(C)C3)c2c1 (stereo not drawn),inactive,–
CC(C)OP(=O)(OC(C)C)C(O)c1ccc(N(C)C)cc1 (stereo not drawn),–,7.42% (inactive)
Cc1oc(/N=C/c2cccc3ccccc23)c(C#N)c1C,–,3.67% (inactive)
O=C1C=C(c2c(O)ccc3ccccc23)c2ccccc2C1=O,–,3.01% (inactive)
COc1ccc(CCN2CC(C(=O)NCC(c3ccccc3)N(C)C)CC2=O)cc1OC (stereo not drawn),inactive,–
COc1cc2c(cc1OC)C(C)N(C(=O)c1cc3n(n1)C(C(F)(F)F)CC(c1ccco1)N3)CC2 (stereo not drawn),–,14.9% (inactive)
Cc1[nH]c(=O)[nH]c(=O)c1S(=O)(=O)N1CCCC(C(=O)NCCc2ccccc2)C1 (stereo not drawn),inactive,–
CCC(C)[C@H](NC(=O)N1CCCC1)C(=O)O (stereo partly drawn),–,3.38% (inactive)

SMILES,outcome,inhibition
CCOC(=O)c1[nH]nc(-c2c(O)cc(C)cc2O)c1-c1csc(C)n1,–,4.95% (inactive)
CC(=O)N1CCc2cc(S(=O)(=O)NC(C(=O)NC3CCCc4ccccc43)C(C)C)ccc21 (stereo not drawn),–,6.14% (inactive)
Cc1nc2ccc(S(=O)(=O)NC(C(=O)N3CCC(C)CC3)C(C)C)cc2s1 (stereo not drawn),–,0.68% (inactive)
COC(=O)C1CCCN1S(=O)(=O)c1ccc2ccccc2c1 (stereo not drawn),inactive,–
Cc1ccc(Nc2nc3ccccc3nc2-n2nc(C)cc2C)cc1,inactive,–
Cc1nc(SCC(=O)Nc2ccnc3ccccc23)n[nH]1,–,11.6% (inactive)
Cc1c(Cl)cccc1NC(=O)CSc1nnc(C)n1-c1ccccc1,inactive,–
Cc1cc(SCC(=O)Nc2ccccc2C)nc(C)n1,–,8.78% (inactive)
COCCn1c(SCC(=O)Nc2cccc(C)n2)nnc1-c1ccco1,inactive,–
CC(C)Cn1c(SCC(=O)Nc2cccnc2Cl)nnc1-c1ccco1,–,1% (inactive)
Cc1cccc(NC(=O)CSc2nnc(-c3ccccc3C)o2)c1,–,4.77% (inactive)
CCC1(C)Cc2c(sc(NC(=O)CCC(=O)O)c2C#N)CO1 (stereo not drawn),–,4.09% (inactive)
CCCSc1nc2c(cnn2-c2ccc(C)cc2)c(=O)[nH]1,inactive,–
CCCCc1cc(C(=O)Cc2ccccn2)c(O)cc1O,–,8.35% (inactive)
CC(C)NC(=O)c1ccc(COCC(F)(F)C(F)F)cc1,inactive,–
CN(C)CCOCCSc1ccc(Cl)cc1,inactive,–
CC(C)(NO)/C(=N\O)c1ccccc1,–,6.14% (inactive)
Cc1cc(Nc2ccc(Br)cc2)n2nc(C)nc2n1,inactive,–
CCc1cc2c(N3CCCCC3)ncnc2s1,inactive,–
CCOc1ccc(Nc2nc(Cc3nnc(SCC(=O)NCC4CCCO4)n3C)cs2)cc1 (stereo not drawn),inactive,–
CCOC(=O)c1c(C)[nH]c(C(=O)OCC(=O)N2c3ccccc3CC2C)c1C (stereo not drawn),–,7.5% (inactive)
S=C(Nc1cccc(Cl)c1)NC1CCCCC1,–,3.41% (inactive)

SMILES,outcome,inhibition
CC1CCc2[nH]c3ccc(C(=O)N(C)CC(=O)Nc4ccc(F)cc4)cc3c2C1 (stereo not drawn),inactive,–
CC(=O)N1CCc2cc(S(=O)(=O)NCCC(=O)Nc3cccc(C)c3C)ccc21,–,10.9% (inactive)
CC(=O)c1cccc(NC(=O)c2cnn3ccccc23)c1,–,4.77% (inactive)
Cn1nnc(NC(=O)c2cccc(F)c2)n1,–,5.46% (inactive)
O=C(NNC(=O)c1ccccc1F)c1cccc(-n2cccc2)c1,inactive,–
CC(=O)Nc1ccc(NC(=O)CN(c2cccc(C(C)=O)c2)S(C)(=O)=O)cc1,inactive,–
CCN(CC)C(=O)NCc1c(C)cc(C)cc1C,inactive,–
Cc1ccc(-n2[nH]c(=O)c3cccnc32)cc1,inactive,–
O=C(Nc1ccc(Cl)c(-c2nc3ccccc3[nH]2)c1)c1cccnc1,–,3.41% (inactive)
CCCCCCN(C(=O)CCCCCN1C(=O)NC(c2ccc(C(C)(C)C)cc2)C(C(=O)OCc2ccccc2)=C1C)C(C(=O)NCCCC)c1ccc(OCC(=O)OC)c(C(=O)OC)c1 (stereo not drawn),–,0.82% (inactive)
CCOC(CNC(=O)C(=O)Nc1cc2c3c(c1)CC(=O)N3CCC2)OCC,–,0.33% (inactive)
CCOC(=O)C1CCN(S(=O)(=O)c2cccc(-c3cn4cccc(C)c4n3)c2)CC1,–,2.7% (inactive)
C/C(=N\n1c(C)nc2ccccc2c1=O)c1ccc(C)o1,inactive,–
COc1ccc(C(=O)CSc2n[nH]c(N)n2)cc1,–,0.68% (inactive)
CCOC(=O)c1sc(-c2ccccc2)cc1NC(=O)CSc1nnnn1C,inactive,–
Cc1cc(C(=O)N2CCN(C/C=C/c3ccccc3)CC2)cs1,–,6.76% (inactive)
CC1=C(C(=O)N2CCCCC2)C2(CCC(C)CC2)OC1=O (stereo not drawn),–,2.03% (inactive)
COc1ccc(NS(=O)(=O)c2cccc(Cl)c2Cl)cc1S(=O)(=O)N1CCCCC1,–,4.77% (inactive)
COc1ccc(OC)c(S(=O)(=O)Nc2cnc3ccccc3c2)c1,–,4.09% (inactive)
COC(=O)CN1C(=O)C(O)=C(C(C)=O)C1c1ccc([N+](=O)[O-])cc1 (stereo not drawn),–,2.73% (inactive)
CC1(c2ccccc2)NC(=O)N(CC(=O)Nc2cccc(C#N)c2)C1=O (stereo not drawn),–,0.7% [at 50 µM] (inactive)
CS(=O)(=O)N1CCC(C(=O)Nc2ccccc2)CC1,inactive,–

SMILES,outcome,inhibition
O=C(CCc1ccccc1)Nc1ccc2c(c1)OCCO2,inactive,–
COc1ccccc1N(CC(=O)NC(C)C)S(=O)(=O)c1cccs1,inactive,–
O=C(Nc1cc(Cl)ccn1)C1CCN(S(=O)(=O)c2cccs2)CC1,–,8.78% (inactive)
O=C(Nc1ccncc1)C1CCN(S(=O)(=O)c2c(Cl)cccc2Cl)CC1,–,6.35% (inactive)
CC(C)c1nnc(NC(=O)CCC(=O)NCc2ccco2)s1,–,0.68% (inactive)
O=C(CN1CCCCC1)Nc1nnc(-c2ccccc2)s1,–,0.68% (inactive)
CC(=O)C1=C(N2CCCCC2)CCC1=O,–,4.73% (inactive)
Cc1ccc(CNC(=O)CN(c2cccc([N+](=O)[O-])c2)S(C)(=O)=O)cc1,inactive,–
CCCn1[nH]cc(SC)c(=O)c1=O,inactive,–
O=c1c(N=Nc2ccc(O)cc2)c(-c2ccccc2)[nH]n1-c1ccc([N+](=O)[O-])cc1,–,3.3% (inactive)
CC(SC1=NCCS1)C(=O)Nc1nnc(-c2ccc(Cl)cc2)s1 (stereo not drawn),inactive,–
CCn1cc(S(=O)(=O)CC(=O)Nc2ccc(OC)cc2)c2ccccc21,–,0.68% (inactive)
COc1cc(C(=O)Nc2ccc(S(=O)(=O)NC(C)C)cc2)cc(OC)c1OC,–,6.82% (inactive)
C#Cc1ccc([C@H]2C=C(C(=O)N3CCOCC3)O[C@@H](OCc3ccc(CO)cc3)C2)cc1,inactive,–
COc1ccccc1C(=O)Nc1cccc(-c2cn3ccsc3n2)c1,–,4.05% (inactive)
O=C(OCn1ncc(Br)c(Br)c1=O)c1ccc(F)cc1,–,1.35% (inactive)
C=CCc1ccc(OCCCCN2CC(C)OC(C)C2)c(OC)c1 (stereo not drawn),–,7.5% (inactive)
O=C(NCCCN1CCOCC1)C1(c2ccccc2)CCCC1,inactive,–
COc1ccc(C(=O)Oc2c(CN3CCOCC3)cc(Cl)c3cccnc23)cc1,inactive,–
Oc1c(CN2CCOCC2)cc(CN2CCOCC2)c(O)c1O,–,1% (inactive)
Cc1ccc(C(=O)Oc2ccc(Cl)c3cccnc23)cc1[N+](=O)[O-],–,0.68% (inactive)
O=[N+]([O-])c1cc(CN2CCN(c3cccc(C(F)(F)F)c3)CC2)c2cccnc2c1O,–,1.65% (inactive)

SMILES,outcome,inhibition
Cc1[nH]c2ccccc2c1C1=CC(=O)C=CC1=O,inactive,–
CC[n+]1c(/C=C2/C=C(C)CC(C)(C)C2)sc2ccc(OC)cc21,–,3.01% (inactive)
Cc1nn(CC(=O)NC2CC2)c(C)c1S(=O)(=O)N(C)C,inactive,–
C/C(N)=C(/C#N)C(=O)CSc1nnc(Nc2c(C)cccc2C)s1,–,15% (inactive)
CC(Oc1ccc(Cl)cc1)c1ccnn1S(C)(=O)=O (stereo not drawn),–,2.73% (inactive)
CC(=O)Nc1cc(NC(C)=O)cc(C(=O)N2CCCC3CCCCC32)c1 (stereo not drawn),–,26.4% (inactive)
CCC(=O)Nc1ccc(S(=O)(=O)NC[C@H]2O[C@@H](n3cc(C)c(=O)[nH]c3=O)C[C@@H]2O)cc1,inactive,–
CCOC(=O)CSc1nnc(-c2ccccc2NC(=O)c2ccccc2)o1,–,1.36% (inactive)
O=C(NCc1cn2ccccc2n1)c1ccc2c(c1)OCO2,–,0.68% (inactive)
Cn1ncc2c(Nc3ccc4ccccc4c3)ncnc21,–,1.36% (inactive)
CCC(C)N1C(=O)S/C(=C/c2ccc(Sc3nc4ccccc4[nH]3)o2)C1=O (stereo not drawn),inactive,–
COc1cccc(-c2cc(C(=O)Nc3cnn(Cc4ccccc4C)c3)no2)c1,–,7.43% (inactive)
Cc1ccc(S(=O)(=O)N2CCN(C(C(=O)Nc3ccc(F)cc3)c3ccccc3)CC2)cc1 (stereo not drawn),–,2.05% (inactive)
CC(C)c1ccc(NC(=O)C(c2ccccc2)N2CCC3(CC2)OCCO3)cc1 (stereo not drawn),–,0.68% (inactive)
Cc1[nH]c2ccccc2c1C(=O)Cn1c(=O)oc2ccccc21,–,4.73% (inactive)
O=C(CCC(=O)OCC(=O)c1ccc(F)cc1)NC1CCCCC1,–,0.68% (inactive)
CCOC(=O)C1=C(CSc2nc(C)ccc2C#N)OC(N)=C(C#N)C1c1cccc(OC)c1OC (stereo not drawn),–,3.41% (inactive)
O=C(CN(c1ccc(F)cc1)S(=O)(=O)c1ccc2c(c1)OCCO2)NCc1ccccn1,–,15.5% (inactive)
COc1ccc(N(CC(=O)NCc2ccccc2C)S(=O)(=O)c2ccc(C)cc2)cc1OC,–,3.01% (inactive)
NNC(=O)c1ccc(N2CCc3ccccc32)c([N+](=O)[O-])c1,inactive,–
